DAX1 inh-1: DAX1 (NR0B1) inhibition, primary screen; 370,000 tested, 1.1% active; AID 652010; HEK293T StAR-luciferase reporter, SF-1/DAX-1 repression relief; inhibition, % at 6.8 µM;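 active = inhibition above the mean over all tested compounds plus 3 SD, cut at about 3.6% in these data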;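 note: 0% = DAX-1 cells with DMSO and 100% = cells lacking DAX-1 with DMSO; higher inhibition means more luminescence from relief of DAX-1 repression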
SMARCA2 activ: activators of SMARCA2 function; MG213 cells, MMTV-luciferase reporter, dexamethasone, overnight; activation, % at 9.1 µM; 370,000 tested, 1% active; in the data active = activation above about 7.8%;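 note: 0% = vehicle wells and 100% = reference activator wells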
ssDAF12 agonist: S. stercoralis DAF-12 activation, primary screen. 370,000 tested, 1% active. HEK293 ssDAF-12/GRIP1 lit1-tk-luc reporter, luminescence; % of 3 µM dafachronic acid response. activation, % at 6.8 µM;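 active = activation above the mean over all tested compounds plus 3 SD, cut at about 0.9% in these data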;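 note: 0% = DMSO-only wells and 100% = 3 µM delta7-dafachronic acid wells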
DAX1 inh-2: NR0B1 (DAX1) inhibition | HEK293 Gal4-DAX1 luciferase reporter, luminescence | P51843 | inhibition, % at 6.75 µM | 340,000 tested, 0.99% active;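 active = inhibition above the mean over all tested compounds plus 3 SD, cut at about 4.2% in these data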;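 note: 0% = DAX1-transfected cells with DMSO and 100% = empty-vector control cells with DMSO; inhibition shows as a rise in luminescence from relieved DAX1 repression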
hgDAF-12 ag: hgDAF-12 agonism, primary luciferase screen; HEK293 GAL4-hgDAF12 UAS-luciferase reporter, agonist luminescence; normalized to butyrate control; activation, % at 6.8 µM; 370,000 tested, 1.8% active; AID 687014;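 active = activation above a cutoff set at the mean of all screened compounds plus 3 SD, cut at about 10% in these data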;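 note: 0% = DMSO wells and 100% = sodium butyrate wells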
hcDAF12 agonist: activates DAF-12 receptor from parasite H. contortus | HEK293 hcDAF-12 lit1-tk-luc reporter, luminescence; 0% DMSO, 100% Δ7-dafachronic acid | activation, % at 6.8 µM | 370,000 tested, 1.4% active | AID 652067;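 active = activation above the mean of all tested compounds plus 3 SD, cut at about 5.5% in these data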;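 note: 100% = response to 3 µM Δ7-dafachronic acid high control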
DAX1 conf: NR0B1 (human) inhibition, confirmation; shares compounds with DAX1 inh-1; HEK293T StAR-promoter luciferase reporter, SF-1/DAX-1 repression; 2,400 tested, 87% active; inhibition, % at 6.8 µM;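 active = inhibition above the average of every tested compound plus 3 SD, cut at about 3.8% in these data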;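 note: 0% = DAX-1 cells with DMSO and 100% = no DAX-1 control cells with DMSO; active compounds raise luminescence by relieving repression of the StAR reporter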
Target sequence (P51843 whole entry, looked up): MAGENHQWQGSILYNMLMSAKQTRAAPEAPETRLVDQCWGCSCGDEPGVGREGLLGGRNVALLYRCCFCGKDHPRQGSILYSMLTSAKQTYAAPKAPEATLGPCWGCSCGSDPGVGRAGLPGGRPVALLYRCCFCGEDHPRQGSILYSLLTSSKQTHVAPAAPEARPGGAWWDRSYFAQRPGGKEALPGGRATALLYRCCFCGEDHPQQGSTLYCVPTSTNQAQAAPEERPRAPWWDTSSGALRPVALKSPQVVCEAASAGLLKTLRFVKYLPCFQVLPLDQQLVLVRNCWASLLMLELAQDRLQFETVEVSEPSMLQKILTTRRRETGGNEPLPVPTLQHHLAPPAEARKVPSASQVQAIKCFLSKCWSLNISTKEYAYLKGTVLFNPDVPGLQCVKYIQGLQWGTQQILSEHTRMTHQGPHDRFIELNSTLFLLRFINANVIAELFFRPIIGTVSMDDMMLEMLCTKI
SF1 mutant ctr: counter-screen for DAX1 inhibitors: nonselective inhibitors with SF-1 AF2 mutant | AID 652136 | HEK293 StAR-luciferase, luminescence | 2,400 tested, 78% active | inhibition, % at 6.8 µM | shares compounds with DAX1 inh-1;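 active = inhibition above the mean of all tested compounds plus 3 SD, cut at about 3% in these data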;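 note: 0% = DAX-1 transfected cells with DMSO and 100% = cells without DAX-1 with DMSO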
SMARCA2 conf: confirmation of SMARCA2 (BRM) function activators. shares compounds with SMARCA2 activ. MG213 cells, MMTV-luciferase with dexamethasone, luminescence, overnight; MG213 cells expressing E1A, Rb sequestered; DMSO wells 0%, reference activator 100%. activation, % at 9.1 µM. 3,500 tested, 30% active. AID 652260;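 active = activation above its plate's cutoff, the mean activation of tested wells plus 3 SD, cut at about 7.9% in these data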
GAL4-VP16 Luc: activates GAL4-VP16 luciferase, flagging SMARCA2 activator hits | shares compounds with SMARCA2 activ | HEK293 GAL4-VP16 pG5luc reporter, luciferase luminescence; scaled: DMSO wells 0%, SAHA wells 100% | activation, % at 9.1 µM | 3,500 tested, 41% active | AID 686939;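 active = activation above the solvent-only control well mean plus 3 SD, averaged across control plates, cut at about 5.2% in these data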
LXR ag: counter-screen for hcDAF-12 agonists: agonists of human LXR-beta; shares compounds with hcDAF12 agonist; activation, % at 6.8 µM; HEK293 Gal4-LXR tk-luc reporter, luminescence, 24 h; normalized: DMSO 0%, positive control 100%; 3,400 tested, under 10 active;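 active = mean percent activation of the reporter above a cutoff set as the average over tested compounds plus their standard deviation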
hcDAF12 ag: confirmation of H. contortus DAF-12 agonists; HEK293 hcDAF-12 lit1-tk-luc reporter, luminescence; % of Δ7-dafachronic acid response; 3,400 tested, 61% active; AID 743032; shares compounds with hcDAF12 agonist; activation, % at 6.8 µM;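 active = mean activation across triplicate tests above the threshold derived from the earlier primary screen, cut at about 5.5% in these data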;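 note: 0% = DMSO only wells and 100% = 3 µM Δ7-dafachronic acid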
hgDAF12 ag: confirmation of H. glycines DAF-12 agonists. activation, % at 6.8 µM. AID 743050. HEK293 GAL4-hgDAF12 luciferase reporter, agonist mode; percent of butyrate response. 3,300 tested, 80% active. shares compounds with hgDAF-12 ag;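 active = mean activation over triplicate wells above the hit cutoff derived from the earlier primary screen, cut at about 11% in these data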;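 note: 0% = DMSO low control and 100% = 2 mM sodium butyrate high control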
LXRb DAF12 ctr: activates human LXR-beta, counter-screen for DAF-12 agonists; shares compounds with hgDAF-12 ag; HEK293 Gal4-LXR luciferase reporter, 24 h; activation, % at 6.8 µM; 3,300 tested, under 10 active;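 active = mean activation of the triplicate above a set limit carried over from the primary screen, none filed active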
* marks the source's active call; other numbers are inactive results; / = not tested or not shown; ! = not active in a repeat. A selection: hits, their analogues and other compounds. The true share with any hit is near 4.8%.

SMILES	DAX1 inh-1	SMARCA2 activ	ssDAF12 agonist	DAX1 inh-2	hgDAF-12 ag	hcDAF12 agonist	DAX1 conf	SF1 mutant ctr	hgDAF12 ag	LXRb DAF12 ctr	others
NC(=O)c1cc(Cl)ccc1OCC(=O)Nc1ccc2c(c1)OCO2	12*	5	0	1	16*	2	12*	8.7*	15*	1
CCOC(=O)c1cc(C(=O)NCc2ccc(Cl)cc2Cl)nn1C	0	-3	-2	2	2	-1	/	/	/	/
O=c1c2ccccc2nnn1CCc1ccccc1	10.0*	10*	0	4	16*	7.1*	12*	6.4*	15*	1	SMARCA2 conf=11*;GAL4-VP16 Luc=10*;LXR ag=2;hcDAF12 ag=7.8*
Cc1cccc(OCC(=O)Nc2ccc3c(c2)OCO3)c1C	0	-4	-1	1	2	-1	/	/	/	/
O=[N+]([O-])c1ccccc1OCCCn1cnc2ccccc21	5.5*	6	-1	2	17*	0	7.2*	4.3*	16*	1
Cc1cc2c(cc1C)NC(=O)C(C)CN2 (configuration not stated)	5.7*	4	3.0*	3	20*	12*	16*	7.9*	14*	1	LXR ag=2;hcDAF12 ag=11*
CCOC(=O)c1sc2nc3c(cc2c1N)COC(C)(CC)C3 (configuration not stated)	4.8*	1	0	2	14*	9.3*	14*	6.0*	18*	1	LXR ag=2;hcDAF12 ag=6.1*
Cc1cccc(C)c1OCc1nnc(SCC(=O)Nc2nccs2)o1	0	-1	-1	1	8	1	/	/	/	/
O=C(NCCC1=CCCCC1)c1ccc(=O)oc1	0	-4	-2	0	-1	-1	/	/	/	/
COc1cccc(NC(C)C(=O)Nc2cc([N+](=O)[O-])ccc2Cl)c1 (configuration not stated)	0	-1	-2	0	-3	-1	/	/	/	/
CCOC(=O)c1ccc(S(=O)(=O)N2CCC(C(=O)OCC)CC2)cc1	0	-1	-2	0	1	-1	/	/	/	/
CN(Cc1ccccc1)CC(O)COc1ccc(CNCCc2cccnc2)cc1 (configuration not stated)	0	3	-1	1	-1	0	/	/	/	/
CC(OC(=O)c1ccc2c(c1)OCCO2)C(=O)c1ccccc1 (configuration not stated)	12*	5	1	4.9*	14*	7.3*	11*	6.8*	16*	1	LXR ag=2;hcDAF12 ag=7.8*
O=C(Nc1ccc(N2CCN(Cc3ccccc3F)CC2)cc1)c1ccccc1[N+](=O)[O-]	0	-5	-2	0	-3	-2	/	/	/	/
Cc1cnc2nc(-c3ccccc3)ccc2c1	8.2*	6	1.0*	/	17*	6.8*	11*	6.8*	19*	1	LXR ag=2;hcDAF12 ag=6.6*
O=C(CN1CCN(c2ccc(O)cc2)CC1)Nc1ccccc1C(=O)NCCc1ccccc1	-6	-2	-1	-2	-3	-2	/	/	/	/
COc1ccc2cc3cc(C(=O)N4CCCCC4C)oc3nc2c1 (configuration not stated)	11*	4	0	-1	14*	4	10*	5.3*	17*	1
Cc1[nH][nH]c(=O)c1N=Nc1ccc(S(N)(=O)=O)cc1	-1	0	-2	/	-6	-1	/	/	/	/
COC(=O)[C@]12C[C@H](CC(=O)N3CCSCC3)C(=O)N(Cc3ccc(Cl)cc3Cl)C1=C[C@H](C(C)(C)C)O[C@@H]2C	-1	-6	-1	/	1	-3	/	/	/	/
O=C(NC(=O)N1CCN(c2ccc(F)cc2)CC1)c1ccccc1	1	-1	-1	-1	-2	-1	/	/	/	/
COc1ccc(C(=O)CSc2nnc(-c3ccc(C)cc3)o2)cc1	0	-2	-1	1	1	0	/	/	/	/
COc1cccc(-c2nc3ccccc3s2)c1O	7.0*	4	3.5*	0	25*	16*	18*	8.4*	21*	1	LXR ag=2;hcDAF12 ag=15*
Cc1ccc(NC(=S)c2ccc(N(C)C)cc2)cc1	5.6*	6	0	2	14*	5	13*	7.8*	17*	1
O=C(Nc1ccccc1O)c1ccc(NS(=O)(=O)c2cccc3cccnc23)cc1	54*	1	2.3*	18*	84*	19*	91*	38*	89*	1	LXR ag=1;hcDAF12 ag=13*
CCCCNc1c(-c2ccc(SC(C)CC)cc2)nc2ccccn12 (configuration not stated)	5.3*!	1	2.6*!	2	11*	6.7*!	6.3*	3.4*	16*	1	LXR ag=1;hcDAF12 ag=5
O=S1(=O)CC(c2ccccc2)=NN=C(c2ccccc2)C1	7.6*	2	1.5*	3	17*	9.5*	11*	3.9*	16*	1	LXR ag=1;hcDAF12 ag=8.5*
CN(C)CCNc1ncnc2c1cnn2-c1ccc(Cl)cc1	5.5*	13*	1	2	19*	7.8*	10.0*	6.6*	14*	1	SMARCA2 conf=11*;GAL4-VP16 Luc=12*;LXR ag=1;hcDAF12 ag=4
Cc1cccnc1NC(=O)c1ccc(S(=O)(=O)N2CCCCCC2)cc1	0	-1	-1	1	1	0	/	/	/	/

From PubChem
